# PubChem BioAssay AID1159580 (chemical genetic matrix, 2015)
# The whole screen tested about 5,500 compounds, of which about 2,000 (36%) were called active. About 18% were inconclusive and are not listed. This is one part of the list. A number with no mark means an inactive call. Cut-off read from the data, not from the text of the source: active = normalized growth mostly below about 0.91 (no sharp cut-off); inconclusive = no clear call, values can overlap the other calls; inactive = mostly above about 0.92.
# Assay: chemical genetic growth profiling, strain panel (AID 1159580);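 note: tested at 20 µM; growth read once vehicle control cultures reached saturation at 30 °C; 1 = growth at the plate median or of vehicle wells; lower values mean less growth of the strain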
# Conditions: growth OD
# [1] = S. cerevisiae deletion strains, locus YAL013W, strain DEP1, active compounds read low
# [2] = S. cerevisiae deletion strains, locus YBR229C, strain ROT2, active compounds read low
# [3] = S. cerevisiae deletion strains, locus YDL101C, strain DUN1, active compounds read low
# [4] = S. cerevisiae deletion strains, locus YDL134C, strain PPH21, active compounds read low
# [5] = S. cerevisiae deletion strains, locus YDR150W, strain NUM1, active compounds read low
# [6] = S. cerevisiae deletion strains, locus YEL061C, strain CIN8, active compounds read low
# [7] = S. cerevisiae deletion strains, locus YGR078C, strain PAC10, active compounds read low
# [8] = S. cerevisiae deletion strains, locus YHR030C, strain SLT2, active compounds read low
# [9] = S. cerevisiae deletion strains, locus YHR087W, strain rtc3, active compounds read low
# [10] = S. cerevisiae deletion strains, locus YJR043C, strain POL32, active compounds read low
# [11] = S. cerevisiae deletion strains, locus YJR075W, strain HOC1, active compounds read low
# [12] = S. cerevisiae deletion strains, locus YKL190W, strain CNB1, active compounds read low
# [13] = S. cerevisiae deletion strains, locus YLR039C, strain RIC1, active compounds read low
# [14] = S. cerevisiae deletion strains, locus YLR058C, strain SHM2 (second series), active compounds read low
# [15] = S. cerevisiae deletion strains, locus YLR085C, strain ARP6, active compounds read low
# [16] = S. cerevisiae deletion strains, locus YLR262C, strain YPT6, active compounds read low
# [17] = S. cerevisiae deletion strains, locus YML094W, strain GIM5, active compounds read low
# [18] = S. cerevisiae deletion strains, locus YMR219W, strain ESC1, active compounds read low
# [19] = S. cerevisiae deletion strains, locus YMR263W, strain SAP30, active compounds read low
# [20] = S. cerevisiae deletion strains, locus YMR307W, strain GAS1, active compounds read low
# [21] = S. cerevisiae deletion strains, locus YNL153C, strain GIM3, active compounds read low
# [22] = S. cerevisiae deletion strains, locus YNL298W, strain CLA4 (second series), active compounds read low
# [23] = S. cerevisiae deletion strains, locus YNL322C, strain KRE1, active compounds read low
# [24] = S. cerevisiae deletion strains, locus YNR030W, strain Alg12, active compounds read low
# [25] = S. cerevisiae deletion strains, locus YPL055C, strain LGE1, active compounds read low
# [26] = S. cerevisiae deletion strains, locus YPL241C, strain CIN2, active compounds read low
# [27] = S. cerevisiae deletion strains, locus YPR135W, strain CTF4, active compounds read low
compound,measurement,setting,value
Cc1ccc(/C(N)=N\O)cc1F,normalized growth,[1],0.998
same,normalized growth,[2],1
same,normalized growth,[3],1.01
same,normalized growth,[4],0.988
same,normalized growth,[5],0.995
same,normalized growth,[6],1.01
same,normalized growth,[7],1.01
same,normalized growth,[8],1.03
same,normalized growth,[9],1
same,normalized growth,"S. cerevisiae deletion strains, locus YJL187C, strain SWE1, active compounds read low",1.02
same,normalized growth,[10],1.01
same,normalized growth,[11],1.03
same,normalized growth,[12],0.988
same,normalized growth,[13],1.04
same,normalized growth,[14],1.02
same,normalized growth,[15],1.32 [resistant] (active)
same,normalized growth,[16],0.997
same,normalized growth,[17],1
same,normalized growth,[18],1
same,normalized growth,[19],1
same,normalized growth,[20],1.24
same,normalized growth,"S. cerevisiae deletion strains, locus YNL128W, strain TEP1, active compounds read low",0.975
same,normalized growth,[21],1.02
same,normalized growth,[22],1.02
same,normalized growth,[23],1
same,normalized growth,[24],0.989
same,normalized growth,"S. cerevisiae deletion strains, locus YOL006C, strain TOP1, active compounds read low",1.03
same,normalized growth,[25],1.03
same,normalized growth,[26],1.1
same,normalized growth,[27],1.07
N/C(=N/O)c1csc(-c2ccc(F)cc2F)n1,normalized growth,[1],0.96
same,normalized growth,[2],0.978
same,normalized growth,[3],1.02
same,normalized growth,[4],0.995
same,normalized growth,[5],0.968
same,normalized growth,[6],1.01
same,normalized growth,[7],0.989
same,normalized growth,"S. cerevisiae deletion strains, locus YGR229C, strain SMI1, active compounds read low",0.995
same,normalized growth,[8],0.921
same,normalized growth,[9],0.98
same,normalized growth,[10],1
same,normalized growth,[11],1.02
same,normalized growth,[12],0.996
same,normalized growth,[13],0.933
same,normalized growth,[14],1.01
same,normalized growth,[15],1.14
same,normalized growth,[16],0.969
same,normalized growth,[17],0.933
same,normalized growth,[18],0.995
same,normalized growth,[19],0.997
same,normalized growth,[20],1.25
same,normalized growth,[21],0.986
same,normalized growth,[22],1.01
same,normalized growth,[23],1
same,normalized growth,[24],0.983
same,normalized growth,[25],0.943
same,normalized growth,[26],1
same,normalized growth,[27],0.844
same,normalized growth,"S. cerevisiae strains, strain wild type, active compounds read low",0.991
